This passage reports Potency results from PubChem BioAssay (NCATS).

The nature of experiment [1]: Quantitative High-Throughput drug screen in 47 multiple myeloma cell lines against the NCATS MIPE library collection: JIM3_ECACC cell viability assay (AID 1918963; further: nearly all actives have a fitted effect of over 35% in size; further: potency means the concentration at half of the fitted maximal effect). The following applies: JIM3 myeloma viability, CellTiter-Glo ATP, 48 h; series mostly up to 45.8 µM. The procedure, abridged: (§1)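 Viability readout: CellTiter-Glo luminescence following 5 min room-temperature incubation with reagent. Prior exposure: 48 h, 37C, humidified 5% CO2, 500 cells per well.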
A general note: ATP-based viability assays read luminescence as a measure of living cells.

Experiment [2] in a line: Quantitative High-Throughput drug screen in 47 multiple myeloma cell lines against the NCATS MIPE library collection: INA6_PLB cell viability assay (AID 1918965; further: nearly all actives have a fitted effect of over 55% in size; further: potency means the concentration at half of the fitted maximal effect). The note with it: INA6 myeloma viability, CellTiter-Glo ATP luminescence, 48 h; series mostly up to 45.8 µM. The procedure, abridged: (§2)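 Approved and investigational drugs from MIPE 4.0 were added by pin tool to 500 cells per well. After 48 hours at 37C, ATP-based CellTiter-Glo luminescence indicated remaining viability.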

The nature of experiment [3]: Quantitative High-Throughput drug screen in 47 multiple myeloma cell lines against the NCATS MIPE library collection: Karpas25_ECACC cell viability assay (AID 1918968; further: nearly all actives have a fitted effect of over 35% in size; further: potency means the concentration at half of the fitted maximal effect). The note with it: Karpas25 myeloma viability, CellTiter-Glo ATP, 48 h; series mostly up to 45.8 µM. The procedure, abridged: (§3)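 Luminescent ATP measurement with CellTiter-Glo gives viability, scaled between DMSO-only wells (100%) and media-only wells (0%). Cells, 500 per well, faced library compounds for 48 hours at 37C.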

A short description of experiment [4]: Quantitative High-Throughput drug screen in 47 multiple myeloma cell lines against the NCATS MIPE library collection: KMS27_JCRB cell viability assay (AID 1918970). Further: nearly all actives have a fitted effect of over 30% in size. Further: potency means the concentration at half of the fitted maximal effect. The note with it: KMS27 myeloma cells, CellTiter-Glo ATP viability, 48 h; series mostly up to 45.8 µM. An outline of the steps: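 ATP-based viability (CellTiter-Glo luminescence) is measured in cells treated 48 h with approved and investigational drugs at 37 °C. Controls are DMSO-only wells for full viability and media-only wells for none.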

Experiment [5] can be described thus: Quantitative High-Throughput drug screen in 47 multiple myeloma cell lines against the NCATS MIPE library collection: KMS12BM_JCRB cell viability assay (AID 1918971). Further: nearly all actives have a fitted effect of over 35% in size. Further: potency means the concentration at half of the fitted maximal effect. The note with it: KMS12BM myeloma viability, CellTiter-Glo ATP, 48 h; series mostly up to 45.8 µM. An outline of the steps: (§4)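 Myeloma cell lines, 500 cells per well, exposed to MIPE 4.0 library compounds for 48 h at 37C, 5% CO2. Viability from ATP by CellTiter-Glo luminescence; normalised to DMSO (100%) and media-only (0%) wells.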

Experiment [6] is described as follows: Quantitative High-Throughput drug screen in 47 multiple myeloma cell lines against the NCATS MIPE library collection: KMS12PE_JCRB cell viability assay (AID 1918972). Further: nearly all actives have a fitted effect of over 30% in size. Further: potency means the concentration at half of the fitted maximal effect. The following applies: KMS12PE myeloma viability, CellTiter-Glo ATP, 48 h; series mostly up to 45.8 µM. An outline of the steps:
as §2

Experiment [7] is described as follows: Quantitative High-Throughput drug screen in 47 multiple myeloma cell lines against the NCATS MIPE library collection: MOLP8_DSMZ cell viability assay (AID 1918977). Further: nearly all actives have a fitted effect of over 45% in size. Further: potency means the concentration at half of the fitted maximal effect. The note with it: MOLP8 myeloma viability, CellTiter-Glo ATP luminescence, 48 h; series mostly up to 45.8 µM. An outline of the steps: (§5)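 MIPE 4.0 approved/investigational drugs; 500 cells/well; 48 h 37 °C humidified 5% CO2; CTG luminescence readout; DMSO = 100%, media = 0% viability.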

Experiment [8] is described as follows: Quantitative High-Throughput drug screen in 47 multiple myeloma cell lines against the NCATS MIPE library collection: OCIMY1_PLB cell viability assay (AID 1918979). Further: nearly all actives have a fitted effect of over 35% in size. Further: potency means the concentration at half of the fitted maximal effect. The note with it: OCI-MY1 myeloma viability, CellTiter-Glo ATP, 48 h; series mostly up to 45.8 µM. The procedure, abridged:
as §5

The nature of experiment [9]: Quantitative High-Throughput drug screen in 47 multiple myeloma cell lines against the NCATS MIPE library collection: JIM1_ECACC cell viability assay (AID 1918964; further: potency means the concentration at half of the fitted maximal effect). The following applies: JIM1 myeloma viability, CellTiter-Glo ATP luminescence, 48 h; series mostly up to 45.8 µM. The procedure, abridged:
as §3

Experiment [10] in a line: Quantitative High-Throughput drug screen in 47 multiple myeloma cell lines against the NCATS MIPE library collection: H1112_PLB cell viability assay (AID 1918967; further: nearly all actives have a fitted effect of over 30% in size; further: potency means the concentration at half of the fitted maximal effect). The following applies: H1112 myeloma cells viability, ATP luminescence, 48 h; series mostly up to 45.8 µM. An outline of the steps:
as §3

Experiment [11] in a line: Quantitative High-Throughput drug screen in 47 multiple myeloma cell lines against the NCATS MIPE library collection: MM1S_ATCC cell viability assay (AID 1918980). Further: nearly all actives have a fitted effect of over 45% in size. Further: potency means the concentration at half of the fitted maximal effect. The following applies: MM1S myeloma viability, CellTiter-Glo ATP luminescence, 48 h; series mostly up to 45.8 µM. The procedure, abridged:
as §5

Experiment [12] is described as follows: Quantitative High-Throughput drug screen in 47 multiple myeloma cell lines against the NCATS MIPE library collection: JJN3_DSMZ cell viability assay (AID 1918966; further: nearly all actives have a fitted effect of over 50% in size; further: potency means the concentration at half of the fitted maximal effect). The note with it: JJN3 myeloma cells viability, CellTiter-Glo ATP, 48 h; series mostly up to 45.8 µM. An outline of the steps: as §3
Experiment [13] can be described thus: Quantitative High-Throughput drug screen in 47 multiple myeloma cell lines against the NCATS MIPE library collection: KMS26_JCRB cell viability assay (AID 1918975). Further: potency means the concentration at half of the fitted maximal effect; nearly all actives have a fitted effect of over 45% in size. The following applies: KMS26 myeloma cells viability, CellTiter-Glo ATP, 48 h; series mostly up to 45.8 µM. The procedure, abridged:
as §4

A short description of experiment [14]: Quantitative High-Throughput drug screen in 47 multiple myeloma cell lines against the NCATS MIPE library collection: MMM1_PLB cell viability assay (AID 1918976). The following applies: MMM1 myeloma cells viability, CellTiter-Glo, 48 h; series mostly up to 45.8 µM. The procedure, abridged:
as §5

The nature of experiment [15]: Quantitative High-Throughput drug screen in 47 multiple myeloma cell lines against the NCATS MIPE library collection: NCIH929_DSMZ cell viability assay (AID 1918978). Further: nearly all actives have a fitted effect of over 35% in size. Further: potency means the concentration at half of the fitted maximal effect. The following applies: NCI-H929 myeloma viability, CellTiter-Glo ATP, 48 h; series mostly up to 45.8 µM. An outline of the steps:
as §5

Experiment [16] in a line: Quantitative High-Throughput drug screen in 47 multiple myeloma cell lines against the NCATS MIPE library collection: KMS20_JCRB cell viability assay (AID 1918973). Further: potency means the concentration at half of the fitted maximal effect; nearly all actives have a fitted effect of over 45% in size. The following applies: CellTiter-Glo ATP, 48 h; series mostly up to 45.8 µM. An outline of the steps: as §3
A short description of experiment [17]: Quantitative High-Throughput drug screen in 47 multiple myeloma cell lines against the NCATS MIPE library collection: KHM11_PLB cell viability assay (AID 1918962). Further: nearly all actives have a fitted effect of over 35% in size. The following applies: KHM11 myeloma cell viability, CellTiter-Glo ATP luminescence, 48 h; series mostly up to 45.8 µM. An outline of the steps: as §1

Inconclusive results are not listed. Activity calls are given as the source filed them. The call rests on the fitted dose curve; in most records, active means well fitted curve in the direction sought with a large enough effect; inconclusive means small, poorly fitted or top-dose-only effect, or another doubt; inactive means no such curve, though single readings can be large; an effect the other way counts as inactive or inconclusive.

As for `Nc1ccc(S(=O)(=O)Nc2ncccn2)cc1`, the Potency entry in experiment [1], in [2], in experiment [3], in [4], in experiment [5] and in experiment [6] was “inactive” each time. The Potency result in experiment [7] and in [8] was “inactive” throughout.
Consider `O=C(O)c1ccc2cc(-c3ccc(O)c(C45CC6CC(CC(C6)C4)C5)c3)ccc2c1`, for which the Potency in [1] was 3.72 µM (active); in experiment [9] it was 0.332 µM (active); in experiment [2], 0.264 µM (active); in [10], 0.418 µM (active); in experiment [3] it was 1.48 µM (active); in experiment [4], 0.187 µM (active). The Potency in experiment [5] was 4.69 µM (active); in experiment [6], 0.526 µM (active); in experiment [7], 1.32 µM (active); in [8] it was 16.6 µM (active); in [11], 1.32 µM (active).
Turning to `Nc1ccc(C(=O)c2cc3c(ccc4ccccc43)[nH]2)cc1`, the Potency in experiment [1] is 2.64 µM (active); in [12], 7.43 µM (active); in [3], 3.72 µM (active); in experiment [5] it was 2.64 µM (active); in experiment [13] it was 16.6 µM (active); in experiment [14], 6.62 µM (active). Further, the Potency in [15] was 18.7 µM (active).
As for `CCCNC(=O)Nc1ccc(Oc2ncnc3cc(OC)c(OC)cc23)cc1Cl`, the Potency result in [1], in [9], in [2], in experiment [12], in experiment [10] and in experiment [3] was “inactive” in each case. Besides, the Potency entry in experiment [4], in experiment [6], in experiment [7] and in [8] was “inactive” each time. For the same compound, the Potency in experiment [5] was 18.7 µM (active); in experiment [14] it was 1.66 µM (active); in experiment [11] it was 20.9 µM (active).
`Cc1cc(Nc2cc(CN3CCOCC3)c3nc(C)c(Cc4ccc(Cl)cc4F)n3n2)n[nH]1`: the Potency is 4.69 µM (active) in experiment [1]; 0.418 µM (active) in [9]; 18.7 µM (active) in experiment [12]; 23.5 µM (active) in experiment [10]; 20.9 µM (active) in [3]; 5.26 µM (active) in [5]. For the same compound, the Potency is 5.26 µM (active) in experiment [16], 14.8 µM (active) in [14], 20.9 µM (active) in experiment [7] and 20.9 µM (active) in experiment [11].
For the compound `CN(C)CC(C)(C)CNc1nn2c(-c3ccccc3)nnc2cc1C1CCC1`, the Potency in [9] was 2.09 µM (active); in experiment [2], 2.96 µM (active); in experiment [3], 16.6 µM (active); in [4], 1.18 µM (active). The Potency entry in [8] is “inactive”.
With `Clc1cccc(-n2nnnc2NCc2ccccc2Oc2ccccn2)c1Cl`, the Potency result in experiment [17], in experiment [1], in experiment [10], in [15], in experiment [8] and in [11] was “inactive” in each case.
`C=C1C(=CC=C2CCCC3(C)[C@@H]([C@H](C)C=CC=CC(O)(CC)CC)CC[C@@H]23)C[C@@H](O)C[C@@H]1O` (stereo partly drawn): the Potency in experiment [9] is 16.6 µM (active); in experiment [12], 18.7 µM (active); in [10], 23.5 µM (active); in [4], 29.6 µM (active); in experiment [5] it was 20.9 µM (active); in experiment [6], 14.8 µM (active). The Potency is 23.5 µM (active) in [13] and 10.5 µM (active) in [11].
